Assay outcomes deposited in PubChem by National Center for Advancing Translational Sciences (NCATS).
In the library only some 10% were active in any assay of this set; here they are far more common.
3T3 cytotox: kills NIH 3T3 cells; hit rate 4.3% among 94,000; Potency, µM (highest dose often 96.7 µM), for the others: top-dose activity change, negative = cytotoxicity, most hits filed as inhibitors; NIH 3T3 viability, CellTiter-Glo ATP luminescence, 48-72 h; also: nearly all actives have a fitted effect of over 55% in size
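Luminescent ATP readout (CellTiter-Glo, 10 min RT) after 48 or 72 hr compound exposure of NIH 3T3 cells seeded at 400 cells/well in 1536-well format; quantitative HTS.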
GPT2 inh: GPT2 alanine aminotransferase inhibition | Q8TD30 | Recombinant GPT2, coupled pyruvate oxidase/HRP Amplex Red fluorescence | Potency, µM (series often up to 57.7 µM), without a hit: top-dose activity change, negative = inhibition, actives largely listed as inhibitors | hit rate 0.25% among 100,000 | AID 1671188; also: nearly all actives have a fitted effect of over 60% in size
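GPT2 10ng/uL, a-KG 250uM, L-Ala 2mM, HEPES pH7.5 + 0.0001% Tween; 30 min RT. Then Amplex mix (PO/HRP/ThPP), 30 min RT dark, fluorescence. AOA 50uM used as positive control.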
FLuc inh: inhibitors of firefly (Photinus pyralis) luciferase; AID 1347043; purified P. pyralis luciferase, luminescence, biochemical; hit rate 2.5% among 76,000; Potency, µM (top dose mostly 115 µM), hits mostly inhibitors; also: nearly all actives have a fitted effect of over 65% in size
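Luminescence read by CCD imager after adding enzyme (10nM final) to wells holding compound, titrated in qHTS. Substrates 10uM each D-luciferin and ATP; buffer 50mM Tris acetate pH 7.5, 10mM Mg acetate, Tween-20, BSA.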
HEK293 tox: cytotoxic compounds in HEK 293 cells. HEK 293 viability, ATP luminescence (CellTiter-Glo), 48-72 h. Potency, µM (highest dose often 115 µM), inactives show at the top dose activity change, negative = cytotoxicity, actives largely listed as inhibitors. hit rate 6.6% among 94,000. AID 1345083; also: nearly all actives have a fitted effect of over 60% in size
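HEK 293 cells at 250 cells/well were exposed to compounds by pintool transfer for 48 or 72 hr at 37 degree Celsius, 5% CO2. Viability was read as ATP-coupled luminescence with CellTiter-Glo after 10 min at room temperature.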
hNpr1 antagonist: human Npr1 receptor antagonism | P16066 | Potency, µM (highest dose often 46.3 µM), for inactives: at the top dose activity change, negative = inhibition, actives largely listed as inhibitors | hit rate 1.6% among 76,000 | HEK293 hNpr1 GloSensor cGMP, ANP-stimulated luminescence; calls by dose curve; also: nearly all actives have a fitted effect of over 60% in size
Target sequence (P16066 whole entry, looked up): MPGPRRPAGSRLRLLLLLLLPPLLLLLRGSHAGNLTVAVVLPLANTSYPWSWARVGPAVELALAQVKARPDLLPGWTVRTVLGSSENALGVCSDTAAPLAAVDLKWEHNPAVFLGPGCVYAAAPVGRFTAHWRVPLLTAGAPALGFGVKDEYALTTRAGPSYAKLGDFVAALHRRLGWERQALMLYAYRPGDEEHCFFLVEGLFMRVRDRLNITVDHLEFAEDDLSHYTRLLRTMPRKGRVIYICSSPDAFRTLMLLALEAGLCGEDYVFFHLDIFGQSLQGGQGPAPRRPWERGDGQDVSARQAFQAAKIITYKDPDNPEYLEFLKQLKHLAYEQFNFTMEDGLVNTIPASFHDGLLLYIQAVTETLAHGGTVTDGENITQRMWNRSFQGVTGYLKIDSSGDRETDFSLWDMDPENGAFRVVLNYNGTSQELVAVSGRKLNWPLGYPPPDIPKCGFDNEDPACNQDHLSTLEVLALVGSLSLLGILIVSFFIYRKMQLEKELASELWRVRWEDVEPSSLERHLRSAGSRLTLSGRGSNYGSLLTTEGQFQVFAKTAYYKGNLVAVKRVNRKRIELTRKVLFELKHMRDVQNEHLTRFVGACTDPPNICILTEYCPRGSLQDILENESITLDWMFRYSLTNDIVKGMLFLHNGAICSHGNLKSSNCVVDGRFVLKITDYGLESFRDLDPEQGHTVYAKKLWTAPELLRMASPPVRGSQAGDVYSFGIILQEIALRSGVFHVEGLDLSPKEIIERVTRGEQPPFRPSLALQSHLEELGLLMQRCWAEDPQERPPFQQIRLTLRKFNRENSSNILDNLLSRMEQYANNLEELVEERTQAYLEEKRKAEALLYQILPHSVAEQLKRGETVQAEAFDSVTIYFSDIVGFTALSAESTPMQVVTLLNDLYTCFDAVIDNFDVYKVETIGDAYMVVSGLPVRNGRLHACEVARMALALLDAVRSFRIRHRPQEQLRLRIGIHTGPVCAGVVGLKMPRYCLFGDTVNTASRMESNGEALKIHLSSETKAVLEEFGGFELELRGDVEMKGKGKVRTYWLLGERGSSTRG
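Compound pre-incubated 30 min at room temperature on GloSensor-loaded HEK293 cells stably carrying hNpr1 and the pGS-40F cGMP biosensor. Stimulation uses hNppA at 0.1 nM final; luminescence is taken at baseline and 20 min post-agonist.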
* marks the source's active call; other numbers are inactive results; [ ] = remark or other dose. Unless noted, calls follow the shape of the dose curve; as a rule, active = well fitted curve in the direction sought with a large enough effect; inconclusive = small, poorly fitted or top-dose-only effect, or another doubt; inactive = no such curve, though single readings can be large; an effect the other way counts as inactive or inconclusive. % is scaled to controls: 0 for no effect and ±100 for the full control effect; potency is read from the fitted curve at half-maximal effect.

What do the screens show for `Cc1cccc(-c2cccc(CN3CCC(N[S+](=O)([O-])c4ccccc4)CC3)c2)c1`?
3T3 cytotox: 25µM*; GPT2 inh: -2%; HEK293 tox: 28µM*

What do the screens show for `O=C1COc2ccc(OCc3ccccc3)nc2CN1CCOc1ccccc1`?
3T3 cytotox: inconclusive; GPT2 inh: 0%[88.5 µM]; FLuc inh: inactive; HEK293 tox: 89µM*; hNpr1 antagonist: inconclusive

Results for CCCCNC(=O)c1ccc2c(c1)n(Cc1cccc(OC)c1)c(=O)c1ccnn12 ?
3T3 cytotox: inconclusive; GPT2 inh: inactive; FLuc inh: inactive; HEK293 tox: -7%; hNpr1 antagonist: -11%

How did COc1ccc(OCc2nc3c(n2Cc2ccccc2)C(=O)N(CC2CC2)CCN3)cc1OC do in these assays?
3T3 cytotox: inconclusive; GPT2 inh: -17%; FLuc inh: inactive; HEK293 tox: inconclusive; hNpr1 antagonist: -4%

What do the screens show for `Cc1ccc(-c2cc(N3CCCN(C(=O)c4ccccc4F)CC3)n[nH]2)cc1C`?
3T3 cytotox: inconclusive; GPT2 inh: inconclusive; FLuc inh: inactive; HEK293 tox: 28µM*; hNpr1 antagonist: -24%

Results for CN(CC1CCOCC1)C(=O)Nc1cccc(Br)c1 ?
3T3 cytotox: 2%; GPT2 inh: inactive; FLuc inh: inactive; HEK293 tox: -1%; hNpr1 antagonist: 1%

How did Cc1noc2c(NCc3ccncc3)cc(-c3ccc(Cl)cc3)nc12 do in these assays?
3T3 cytotox: 45µM*; GPT2 inh: -3%[88.5 µM]; FLuc inh: inactive; HEK293 tox: inconclusive; hNpr1 antagonist: -3%[70.6 µM]

What do the screens show for `Cc1nn(-c2ccccc2)c2c1C(C)N(C1CN(C(=O)c3ccc(C(F)(F)F)cc3)C1)C2=O` (centres undefined)?
3T3 cytotox: inconclusive; HEK293 tox: 40µM*

What do the screens show for `COc1ccccc1C(=O)N1CCN(Cc2ccccc2-c2ccc(C)c(Cl)c2)CC1`?
3T3 cytotox: 35µM*; GPT2 inh: -4%; HEK293 tox: inconclusive

Results for CC1(C)[C@H](Cc2cc(COc3ccccc3)on2)C[C@@H]1NC(=O)Cc1ccccc1 ?
3T3 cytotox: 56µM*; GPT2 inh: 0%[88.5 µM]; FLuc inh: inactive; HEK293 tox: 56µM*; hNpr1 antagonist: inconclusive

How did COc1ccc(C(=O)N2CCOCC3(CN(Cc4cc(F)cc(F)c4)C3)C2)c(OC)n1 do in these assays?
3T3 cytotox: -76%[138 µM]; GPT2 inh: -5%[88.5 µM]; FLuc inh: inactive; HEK293 tox: -71%[172 µM]; hNpr1 antagonist: -2%[70.6 µM]

How did Cc1nnc(CN(C)c2ccc(-c3nc(CCCc4ccccc4)no3)cn2)o1 do in these assays?
3T3 cytotox: -8%; GPT2 inh: -6%; FLuc inh: inconclusive; HEK293 tox: inconclusive; hNpr1 antagonist: inconclusive

Results for Cc1cnc(CCNC(=O)c2n[nH]c3ccccc23)n1C1CCCC1 ?
3T3 cytotox: -22%; GPT2 inh: inactive; FLuc inh: inactive; HEK293 tox: inconclusive; hNpr1 antagonist: 0%

What do the screens show for `CCOC(=O)C1(Cc2ccccc2C(F)(F)F)CCN(C(C)Cc2cccc(C)n2)CC1` (centres undefined)?
3T3 cytotox: 28µM*; GPT2 inh: 1%; FLuc inh: inactive; HEK293 tox: 13µM*; hNpr1 antagonist: inconclusive

How did O=C(NC1CCN(c2cc(-c3ccccc3)[nH]n2)CC1)c1ccc(Cl)cc1 do in these assays?
3T3 cytotox: 20µM*; GPT2 inh: 5%; FLuc inh: inactive; HEK293 tox: inconclusive; hNpr1 antagonist: -27%

Results for Cc1nc2c(c(-c3ccc(O)cc3)n1)CN(C(=O)C1CCCC1)CC2 ?
3T3 cytotox: inconclusive; GPT2 inh: -4%; FLuc inh: inactive; HEK293 tox: 40µM*; hNpr1 antagonist: 7%

How did COc1ccc(S(=O)(=O)N[C@H]2C[C@@H](c3nc(-c4ccc(C)cc4)no3)N(C)C2)cc1 do in these assays?
3T3 cytotox: inconclusive; GPT2 inh: inconclusive; FLuc inh: 25µM*; HEK293 tox: 79µM*; hNpr1 antagonist: inconclusive

Results for O=C(CCC1CCCCC1)NC1CCN(c2ccc(=O)n(CC3CC3)n2)CC1 ?
3T3 cytotox: inconclusive; GPT2 inh: 2%; FLuc inh: inactive; HEK293 tox: inconclusive; hNpr1 antagonist: inconclusive

How did COc1ccc(-c2noc(-c3ccc(N4C[C@H]5CC[C@H]4C5)nc3)n2)cc1 do in these assays?
3T3 cytotox: -22%; GPT2 inh: -3%; FLuc inh: 25µM*; HEK293 tox: inconclusive; hNpr1 antagonist: inconclusive

Results for COc1cccc(CN2C(=O)OC3(CCN(C(C)=O)CC3)C2(C)c2cccnc2)c1 (centres undefined) ?
3T3 cytotox: 89µM*; GPT2 inh: inactive; FLuc inh: inactive; HEK293 tox: -1%[172 µM]; hNpr1 antagonist: 2%[70.6 µM]

What do the screens show for `O=[S+]([O-])(Nc1cccnc1)c1ccc2c(c1)OCCN(Cc1ccncc1F)C2`?
3T3 cytotox: 35µM*; GPT2 inh: inactive; FLuc inh: inactive; HEK293 tox: -18%[172 µM]; hNpr1 antagonist: 0%[70.6 µM]

What do the screens show for `Fc1ccc(-c2ccc3ncc(Nc4ccnc(N5CCOCC5)c4)n3n2)cc1`?
3T3 cytotox: 8.9µM*; GPT2 inh: inactive; FLuc inh: inactive; HEK293 tox: 32µM*; hNpr1 antagonist: inconclusive

What do the screens show for `COc1ccccc1C(=O)NC1CCN(CCn2nc3n(c2=O)CCCC3)C1` (centres undefined)?
3T3 cytotox: -12%; HEK293 tox: inactive

How did O=C(C1CC1)N1CCc2nc(-c3ccc(Cl)cc3)nc(-c3ccccc3)c2C1 do in these assays?
3T3 cytotox: inconclusive; GPT2 inh: 0%; FLuc inh: inactive; HEK293 tox: 40µM*; hNpr1 antagonist: -1%

How did CNC(=O)c1cc(-c2ccc(OC)c(OC)c2)cc2c1OCCN2Cc1cccnc1 do in these assays?
3T3 cytotox: 22µM*; GPT2 inh: inactive; FLuc inh: inactive; HEK293 tox: -12%[172 µM]; hNpr1 antagonist: 2%[70.6 µM]

Results for CCOCCCNC(=O)C1CCCN1Cc1ccc(-c2cncnc2)cc1 (centres undefined) ?
3T3 cytotox: -4%; GPT2 inh: -4%; HEK293 tox: inactive

Results for Cc1cccc2c1O[C@H]1[C@H](CO)CN([S+](=O)([O-])c3cccs3)[C@@H]21 ?
3T3 cytotox: -30%; HEK293 tox: inconclusive

Results for CC(C)(CC(=O)O)CC(=O)N1C[C@@H]2C[C@H](C1)c1ccc(-c3cc4ccccc4s3)c(=O)n1C2 ?
3T3 cytotox: -15%; GPT2 inh: inconclusive; FLuc inh: 22µM*; HEK293 tox: -10%; hNpr1 antagonist: -2%

Results for CN1CCN(c2ccc(-c3noc([C@@H]4CCCN4CCCc4ccccc4)n3)cn2)CC1 ?
3T3 cytotox: 40µM*; GPT2 inh: -4%[88.5 µM]; FLuc inh: inactive; HEK293 tox: inconclusive; hNpr1 antagonist: 4%[70.6 µM]
